The text below walks through data of PubChem BioAssay (EPA / NIEHS).

Read-out in assay [1]: Interleukin-1 alpha (IL1a), IL1A (gene 3552)
Description: BSK_KF3CT_IL1a: BioMAP Diversity Plus: KF3CT Assay for Interleukin-1 alpha (IL1a) Biomarker Activity (AID 2283070). The following applies: primary human keratinocytes with fibroblasts; actives raise or lower the signal. Summed up: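 Human keratinocyte plus foreskin fibroblast primary co-culture, sampled 24 h after chemical dosing. IL-1a measured by ELISA; responses fitted bidirectionally against DMSO baseline (negative control), so gain or loss of signal both count.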

Read-out in assay [2]: TIMP metallopeptidase inhibitor 2 (TIMP2), TIMP2 (gene 7077)
Description: BSK_KF3CT_TIMP2: BioMAP Diversity Plus: KF3CT Assay for TIMP metallopeptidase inhibitor 2 (TIMP2) Biomarker Activity (AID 2283071). The following applies: primary human keratinocytes with fibroblasts; actives raise or lower the signal. Summed up:
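Cells: human keratinocytes co-cultured with foreskin fibroblasts. Treat with chemical, 24 h. Measure TIMP-2 by ELISA; fit curves bidirectionally vs DMSO baseline.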

Read-out in assay [3]: C-C motif chemokine 2 (Homo sapiens) (UniProt P13500)
Description: BSK_KF3CT_MCP1: BioMAP Diversity Plus: KF3CT Assay for Monocyte Chemoattractant Protein 1 (MCP1/CCL2) Biomarker Activity (AID 2283073). As to conditions: primary human keratinocytes with fibroblasts; actives raise or lower the signal. Summed up: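 ELISA read-out of MCP-1, 24 h post-dose, in primary human skin keratinocytes co-cultured with fibroblasts. Parallel SRB staining monitors cytotoxicity; changes fitted both directions relative to DMSO.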

Read-out in assay [4]: Matrix Metallopeptidase 9 (MMP9), MMP9 (gene 4318)
Description: BSK_KF3CT_MMP9: BioMAP Diversity Plus: KF3CT Assay for Matrix Metallopeptidase 9 (MMP9) Biomarker Activity (AID 2283074).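 On AC50: MMP9 protein level quantified by ELISA in the co-culture.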 The following applies: primary human keratinocytes with fibroblasts; actives raise or lower the signal. Summed up: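 Keratinocyte plus foreskin fibroblast human primary skin co-culture was dosed with chemical and MMP-9 was quantified by ELISA 24 h later. Bidirectional curve fitting used DMSO as negative control and activity baseline.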

Read-out in assay [5]: urokinase plasminogen activator (uPA), PLAU (gene 5328)
Description: BSK_KF3CT_uPA: BioMAP Diversity Plus: KF3CT Assay for urokinase plasminogen activator (uPA) Biomarker Activity (AID 2283075). The following applies: primary human keratinocytes with fibroblasts; actives raise or lower the signal. Summed up: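 Human keratinocyte plus foreskin fibroblast primary co-culture exposed to chemical for 24 h. uPA levels were quantified by ELISA, and activity was fitted bidirectionally against a DMSO negative-control baseline.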

Read-out in assay [6]: CD40, CD40 (gene 958)
Description: BSK_LPS_CD40: BioMAP Diversity Plus: LPS Assay for CD40 Biomarker Activity (AID 2283076). As to conditions: primary human HUVEC with PBMC; actives raise or lower the signal. The method, boiled down:
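In the LPS system of human endothelial cells with peripheral blood mononuclear cells, CD40 levels were read by ELISA 24 h post-treatment. Signal changes in either direction were fitted against the DMSO baseline, with parallel SRB protein staining.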

Read-out in assay [7]: Interleukin-8 (IL8), CXCL8 (gene 3576)
Description: BSK_LPS_IL8: BioMAP Diversity Plus: LPS Assay for Interleukin-8 (IL8) Biomarker Activity (AID 2283078). The following applies: primary human HUVEC with PBMC; actives raise or lower the signal. Summed up:
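ELISA read-out of IL-8 after 24 h chemical treatment of LPS-activated endothelial/PBMC human primary co-cultures. Changes either up or down relative to DMSO; overt cytotoxicity checked by sulforhodamine B staining in parallel wells.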

A short description of assay [8]: BSK_LPS_SRB: Viability Assessment in the BioMAP Diversity Plus: LPS Assay (AID 2283079).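 Further: total protein by sulforhodamine B absorbance as a cytotoxicity measure; measured one day after compound addition.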 The following applies: primary human HUVEC with PBMC. Summed up: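 SRB viability endpoint: cells fixed with 10% TCA, stained with 0.1% SRB, read at 560 nm, 24 h post-dose. HUVEC/PBMC co-culture; signal change in either direction scored relative to DMSO.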
The nature of assay [9]: BSK_LPS_PGE2: BioMAP Diversity Plus: LPS Assay for Prostaglandin E2 (PGE2) Biomarker Activity (AID 2283082). The following applies: primary human HUVEC with PBMC; actives raise or lower the signal. The method, boiled down: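 LPS-activated HUVEC/PBMC co-culture; cmpd dosed, 24 h; PGE2 by ELISA; bidirectional fit vs DMSO; SRB (0.1%, TCA-fixed, 560 nm) in parallel plates for overt cytotox.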

Read-out in assay [10]: Macrophage colony-stimulating factor (MCSF), CSF1 (gene 1435)
Description: BSK_LPS_MCSF: BioMAP Diversity Plus: LPS Assay for Macrophage colony-stimulating factor (MCSF) Biomarker Activity (AID 2283083). The following applies: primary human HUVEC with PBMC; actives raise or lower the signal. Summed up:
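Bidirectional fitting against DMSO was applied to M-CSF levels read by ELISA at 24 h post-dose. The system pairs human umbilical vein endothelium with peripheral blood mononuclear cells; parallel SRB staining tracked cytotoxicity.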

Read-out in assay [11]: Tissue Factor, F3 (gene 2152)
Description: BSK_LPS_TissueFactor: BioMAP Diversity Plus: LPS Assay for Tissue Factor Biomarker Activity (AID 2283084). The following applies: primary human HUVEC with PBMC; actives raise or lower the signal. The method, boiled down:
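Compound was added to an endothelial cell/PBMC co-culture, and after 24 h tissue factor (CD142) was read by ELISA. Gain or loss of signal was fitted against a DMSO baseline, and parallel SRB staining (560 nm) tracked overt cytotoxicity.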

Read-out in assay [12]: Tumor necrosis factor (Homo sapiens) (UniProt P01375)
Description: BSK_LPS_TNFa: BioMAP Diversity Plus: LPS Assay for Tumour Necrosis Factor alpha (TNFa) Biomarker Activity (AID 2283085).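 On AC50: TNFa protein level quantified by ELISA in the co-culture.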 The following applies: primary human HUVEC with PBMC; actives raise or lower the signal. Summed up:
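Read-out is ELISA of TNFa in primary human endothelial cell–PBMC co-cultures at 24 h after compound. Activity in either direction was fitted against DMSO.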

Read-out in assay [13]: Vascular cell adhesion molecule 1 (VCAM1), VCAM1 (gene 7412)
Description: BSK_LPS_VCAM1: BioMAP Diversity Plus: LPS Assay for Vascular cell adhesion molecule 1 (VCAM1) Biomarker Activity (AID 2283086). As to conditions: primary human HUVEC with PBMC; actives raise or lower the signal. Summed up:
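HUVEC + PBMC co-culture, LPS system; compound 24 h; VCAM-1 by ELISA; bidirectional fit vs DMSO control; parallel SRB (0.1%, TCA-fixed, 560 nm) for cytotoxicity.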

Read-out in the next assay: CD38, CD38 (gene 952)
Description: BSK_SAg_CD38: BioMAP Diversity Plus: SAg Assay for CD38 Biomarker Activity (AID 2283087). The following applies: primary human HUVEC with PBMC; actives raise or lower the signal. Summed up: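 Human HUVEC plus PBMC co-culture stimulated with superantigen; CD38 measured by ELISA 24 h after chemical dosing. Fluorescence read-out, bidirectional fit against DMSO; cytotoxicity tracked in parallel by SRB and Alamar Blue.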

Read-out in assay [14]: CD40, CD40 (gene 958)
Description: BSK_SAg_CD40: BioMAP Diversity Plus: SAg Assay for CD40 Biomarker Activity (AID 2283088). As to conditions: primary human HUVEC with PBMC; actives raise or lower the signal. The method, boiled down: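 CD40 is measured by fluorescence ELISA in an endothelial/PBMC primary human co-culture at 24 h post-dose. Fitting is bidirectional, DMSO baseline. Parallel SRB staining (560 nm) flags cytotoxicity.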

Read-out in the next assay: CD69, CD69 (gene 969)
Description: BSK_SAg_CD69: BioMAP Diversity Plus: SAg Assay for CD69 Biomarker Activity (AID 2283089).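 On AC50: cell surface CD69 protein quantified by ELISA with fluorescence detection.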 The following applies: primary human HUVEC with PBMC; actives raise or lower the signal. Summed up:
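ELISA, fluorescence read-out: CD69 on human umbilical vein endothelial cell + PBMC co-culture, 24 h post-dosing. Gain or loss of signal fitted bidirectionally against DMSO baseline.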

Read-out in assay [15]: Interleukin-1 alpha (IL1a), IL1A (gene 3552)
Description: BSK_LPS_IL1a: BioMAP Diversity Plus: LPS Assay for Interleukin-1 alpha (IL1a) Biomarker Activity (AID 2283080). The following applies: primary human HUVEC with PBMC; actives raise or lower the signal. Summed up:
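Readout is IL-1a level by ELISA, 24 h post-dose, fitted as gain or loss relative to DMSO. System: LPS-activated human primary co-culture of vascular endothelium and peripheral blood mononuclear cells, with parallel SRB total-protein cytotoxicity.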

Read-out in assay [16]: Transforming growth factor beta 1 (TGFb1), TGFB1 (gene 7040)
Description: BSK_KF3CT_TGFb1: BioMAP Diversity Plus: KF3CT Assay for Transforming growth factor beta 1 (TGFb1) Biomarker Activity (AID 2283072). As to conditions: primary human keratinocytes with fibroblasts; actives raise or lower the signal. The method, boiled down:
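Primary human skin cells (keratinocytes, foreskin fibroblasts) were co-cultured, exposed to test chemical and sampled at 24 h. TGF-b1 levels were measured by ELISA and fitted bidirectionally relative to DMSO.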

Read-out in assay [17]: Monocyte Chemoattractant Protein-1 (MCP1), CCL2 (gene 6347)
Description: BSK_LPS_MCP1: BioMAP Diversity Plus: LPS Assay for Monocyte Chemoattractant Protein-1 (MCP1) Biomarker Activity (AID 2283081). The following applies: primary human HUVEC with PBMC; actives raise or lower the signal. The method, boiled down:
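Secreted MCP-1 read by ELISA at 24 h post-dosing in an LPS-activated co-culture of endothelial cells with peripheral blood mononuclear cells. Fits run in both directions, DMSO as baseline; parallel SRB staining tracks overt cytotoxicity.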

Read-out in assay [18]: E-selectin (Homo sapiens) (UniProt P16581)
Description: BSK_LPS_Eselectin: BioMAP Diversity Plus: LPS Assay for Eselectin Biomarker Activity (AID 2283077). As to conditions: primary human HUVEC with PBMC; actives raise or lower the signal. The method, boiled down:
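E-selectin ELISA on LPS-stimulated endothelial cell/PBMC co-cultures, read 24 h post-treatment; gains and losses fitted against DMSO. Parallel SRB staining (0.1% SRB after 10% TCA fixation, 560 nm) flags overt cytotoxicity.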

Active and inactive are the calls of the source. How the source made its calls: active means hit-call score of the fitted dose curve at least 0.9, where 1 is the maximum; inactive means score below 0.9.

Tumor necrosis factor (Homo sapiens), sequence (P01375 whole entry, looked up): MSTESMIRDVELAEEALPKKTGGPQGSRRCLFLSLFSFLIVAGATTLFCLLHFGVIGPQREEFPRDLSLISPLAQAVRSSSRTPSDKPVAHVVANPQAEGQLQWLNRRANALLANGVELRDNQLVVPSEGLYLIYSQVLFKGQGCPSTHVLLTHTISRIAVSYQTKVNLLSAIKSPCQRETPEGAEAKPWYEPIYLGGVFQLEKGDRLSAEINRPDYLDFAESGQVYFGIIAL
E-selectin (Homo sapiens), sequence (P16581 whole entry, looked up): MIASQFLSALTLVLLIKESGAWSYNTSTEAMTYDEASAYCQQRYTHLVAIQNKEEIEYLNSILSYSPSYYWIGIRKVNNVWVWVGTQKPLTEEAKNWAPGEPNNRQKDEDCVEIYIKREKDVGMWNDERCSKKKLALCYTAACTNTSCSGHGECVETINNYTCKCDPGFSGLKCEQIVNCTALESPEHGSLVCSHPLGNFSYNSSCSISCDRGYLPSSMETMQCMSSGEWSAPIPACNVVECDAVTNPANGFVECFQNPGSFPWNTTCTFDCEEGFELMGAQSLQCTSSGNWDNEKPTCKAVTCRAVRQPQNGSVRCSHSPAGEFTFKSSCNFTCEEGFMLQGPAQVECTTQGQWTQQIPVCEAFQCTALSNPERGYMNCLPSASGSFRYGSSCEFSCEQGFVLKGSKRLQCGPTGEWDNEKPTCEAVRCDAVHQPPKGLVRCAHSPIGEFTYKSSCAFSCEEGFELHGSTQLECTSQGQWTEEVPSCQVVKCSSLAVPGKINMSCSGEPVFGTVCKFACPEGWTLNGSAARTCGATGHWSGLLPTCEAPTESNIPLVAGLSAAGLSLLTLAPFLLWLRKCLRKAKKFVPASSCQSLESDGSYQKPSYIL

As usually defined, the AC50 is the midpoint of the concentration-response curve, whichever way the signal moves. Take `C=C(C)C(=O)OCCCCCCCCCCCC`: the outcome in [1] is “inactive”; in assay [2], “inactive”; in [3], “inactive”; in assay [4], “inactive”; in assay [5], “inactive”; with CD40, CD40 (gene 958) [6], “inactive”. The result in assay [7], in [8], in [9], in assay [10], in assay [11] and in assay [13] was inactive. Further, the outcome was “inactive” in the assay with CD38, CD38 (gene 952); “inactive” with CD40, CD40 (gene 958) [14]; “inactive” with CD69, CD69 (gene 969). In assay [12], the AC50 is 32.6 µM (active).
For `c1ccc2sc(SSN3CCOCC3)nc2c1`, the concentration at half-maximal activity (AC50) is 12.2 µM (active) in assay [1]; 12.2 µM (active) in [3]; 12.6 µM (active) in assay [4]; 12.9 µM (active) in assay [5]; 12.2 µM (active) in assay [10]; 20 µM (active) in the assay with CD38, CD38 (gene 952). Further, the outcome is “inactive” in assay [2]; “inactive” in the assay with CD40, CD40 (gene 958) [6]; “inactive” in assay [7]; “inactive” in assay [8]; “inactive” in assay [15]; “inactive” in assay [9]. For the same compound, the outcome in [11] was “inactive”; in [12], “inactive”; in assay [13] it was “inactive”; with CD40, CD40 (gene 958) [14], “inactive”; with CD69, CD69 (gene 969), “inactive”.
As for `CCCCCCCO`, the outcome in [1] is “inactive”; in assay [2], “inactive”; in assay [16], “inactive”; in assay [3] it was “inactive”; in assay [4], “inactive”; in the assay with CD40, CD40 (gene 958) [6], “inactive”. The result in [7], in [8], in assay [15], in assay [17], in [9] and in [10] was inactive. Besides, the outcome was “inactive” in assay [11]; “inactive” in assay [12]; “inactive” in assay [13]; “inactive” in the assay with CD38, CD38 (gene 952); “inactive” with CD40, CD40 (gene 958) [14]; “inactive” in the assay with CD69, CD69 (gene 969).
Regarding `CCCCCCCCCCCC(C)=O`, the outcome in assay [1], in assay [16], in [4], in assay [7], in assay [8] and in [9] was inactive. Further, the result in assay [10] and in [11] was inactive. Besides, the AC50 in assay [2] is 3.97 µM (active); in [3] it was 31.5 µM (active); with CD40, CD40 (gene 958) [6] it was 31.3 µM (active); in [18], 23.9 µM (active); in assay [12], 29.2 µM (active); in assay [13], 30.8 µM (active). Also, the AC50 is 31.6 µM (active) in the assay with CD38, CD38 (gene 952); 30 µM (active) with CD40, CD40 (gene 958) [14]; 31.1 µM (active) with CD69, CD69 (gene 969).
